Source: PubChem BioAssay AID1159580 (chemical genetic matrix, 2015)
The whole screen tested about 5,500 compounds, of which about 2,000 (36%) were called active. Roughly 18% stayed inconclusive and do not appear here. Cut-off read from the data, not from the text of the source: active = normalized growth mostly below about 0.91 (no sharp cut-off); inconclusive = no clear call, values can overlap the other calls; inactive = mostly above about 0.92. This is one part of the list.

Test: chemical genetic growth profiling, strain panel (AID 1159580);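 note: tested at 20 µM; growth read once vehicle control cultures reached saturation at 30 °C; 1 = growth at the plate median or of vehicle wells; lower values mean less growth of the strain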
Details: growth OD
[1] = S. cerevisiae deletion strains, locus YAL013W, strain DEP1, stronger effect = lower value
[2] = S. cerevisiae deletion strains, locus YBR229C, strain ROT2, stronger effect = lower value
[3] = S. cerevisiae deletion strains, locus YCL061C, strain MRC1, stronger effect = lower value
[4] = S. cerevisiae deletion strains, locus YDL101C, strain DUN1, stronger effect = lower value
[5] = S. cerevisiae deletion strains, locus YDR150W, strain NUM1, stronger effect = lower value
[6] = S. cerevisiae deletion strains, locus YEL061C, strain CIN8, stronger effect = lower value
[7] = S. cerevisiae deletion strains, locus YGR078C, strain PAC10, stronger effect = lower value
[8] = S. cerevisiae deletion strains, locus YHR030C, strain SLT2, stronger effect = lower value
[9] = S. cerevisiae deletion strains, locus YHR087W, strain rtc3, stronger effect = lower value
[10] = S. cerevisiae deletion strains, locus YJR043C, strain POL32, stronger effect = lower value
[11] = S. cerevisiae deletion strains, locus YJR075W, strain HOC1, stronger effect = lower value
[12] = S. cerevisiae deletion strains, locus YLR039C, strain RIC1, stronger effect = lower value
[13] = S. cerevisiae deletion strains, locus YLR058C, strain SHM2 (second series), stronger effect = lower value
[14] = S. cerevisiae deletion strains, locus YLR085C, strain ARP6, stronger effect = lower value
[15] = S. cerevisiae deletion strains, locus YLR262C, strain YPT6, stronger effect = lower value
[16] = S. cerevisiae deletion strains, locus YML094W, strain GIM5, stronger effect = lower value
[17] = S. cerevisiae deletion strains, locus YMR219W, strain ESC1, stronger effect = lower value
[18] = S. cerevisiae deletion strains, locus YMR263W, strain SAP30, stronger effect = lower value
[19] = S. cerevisiae deletion strains, locus YMR307W, strain GAS1, stronger effect = lower value
[20] = S. cerevisiae deletion strains, locus YNL128W, strain TEP1, stronger effect = lower value
[21] = S. cerevisiae deletion strains, locus YNL153C, strain GIM3, stronger effect = lower value
[22] = S. cerevisiae deletion strains, locus YNL298W, strain CLA4 (second series), stronger effect = lower value
[23] = S. cerevisiae deletion strains, locus YNL322C, strain KRE1, stronger effect = lower value
[24] = S. cerevisiae deletion strains, locus YNR030W, strain Alg12, stronger effect = lower value
[25] = S. cerevisiae deletion strains, locus YPL055C, strain LGE1, stronger effect = lower value
[26] = S. cerevisiae deletion strains, locus YPL241C, strain CIN2, stronger effect = lower value
[27] = S. cerevisiae deletion strains, locus YPR135W, strain CTF4, stronger effect = lower value

Measured: normalized growth

Nc1c(Cl)cc(C(=O)Nc2cc(Cl)cc(Cl)c2)cc1Cl
active: [1] 0.897 | [8] 0.496 | [10] 0.907 | [12] 0.77 | [19] 0.651 | [22] 0.825 | [24] 0.778 | [25] 0.8 | [26] 0.821
inactive: [2] 0.957 | [3] 0.994 | [4] 1.02 | S. cerevisiae deletion strains, locus YDL134C, strain PPH21, stronger effect = lower value 0.978 | [5] 0.934 | [6] 0.956 | [7] 0.977 | [9] 0.935 | [11] 0.97 | [13] 0.99 | [14] 0.842 | [15] 0.847 | [16] 0.872 | [17] 0.976 | [18] 0.934 | [20] 0.982 | [21] 0.984 | [23] 1 | [27] 0.894 | S. cerevisiae strains, strain wild type, stronger effect = lower value 0.956

CCCCC#Cc1ccc(C(=O)NNC(=O)Nc2cc(Cl)cc(Cl)c2)o1
inactive: [1] 1.03 | [2] 1.01 | [3] 0.981 | [4] 1.02 | [5] 0.963 | [6] 0.963 | [7] 1 | [8] 1.01 | [9] 1.01 | [10] 0.998 | [11] 0.973 | [12] 1.03 | [13] 1.01 | [14] 1.07 | [15] 1.05 | [16] 1 | [17] 1.01 | [18] 1.07 | [19] 1 | [20] 0.995 | [21] 0.995 | [22] 1.03 | [23] 1.03 | [24] 0.995 | [25] 1.03 | [26] 1.02 | [27] 0.931
